Data reported in PubChem BioAssay (NCI).
This is part of a sample that, as a whole, favours compounds with a hit. Of some 83,000 tested, about 20% had one in any assay.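 Growth was measured after 48 h exposure to one concentration of compound in 96-well plates. Values under 10 count as active.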 The source made the active and inactive calls.

Columns and labels:
Assay in all cases: NCI-60 one-dose screen, 48 h (100 = growth as untreated, 0 = no growth, -100 = all killed)
[1] = system: HCT-15 colon; conditions: 10 µM unless noted
[2] = system: HT29 colon; conditions: 10 µM unless noted
[3] = system: SNB-75 CNS; conditions: 10 µM unless noted
[4] = system: SNB-19 CNS; conditions: 10 µM unless noted
[5] = system: U251 CNS; conditions: 10 µM unless noted
[6] = system: PC-3 prostate; conditions: 10 µM unless noted
[7] = system: SK-MEL-5 melanoma; conditions: 10 µM unless noted
[8] = system: UACC-62 melanoma; conditions: 10 µM unless noted
[9] = system: LOX IMVI melanoma; conditions: 10 µM unless noted
[10] = system: SK-MEL-28 melanoma; conditions: 10 µM unless noted
[11] = system: SK-MEL-2 melanoma; conditions: 10 µM unless noted
[12] = system: UO-31 renal; conditions: 10 µM unless noted
[13] = system: TK-10 renal; conditions: 10 µM unless noted
[14] = system: ACHN renal; conditions: 10 µM unless noted
[15] = system: A498 renal; conditions: 10 µM
[16] = system: HL-60(TB) leukemia; conditions: 10 µM unless noted
[17] = system: CCRF-CEM leukemia; conditions: 10 µM unless noted
[18] = system: SN12C renal; conditions: 10 µM unless noted
[19] = system: CAKI-1 renal; conditions: 10 µM unless noted
[20] = system: EKVX NSCLC; conditions: 10 µM unless noted

Measured: growth

ClCCN(CCCl)c1ccc(OCc2ccccc2)cc1
inactive: [1] 73.1% | [2] 76.7% | [3] 53.8% | [4] 57.1% | [5] 40.5% | [6] 63.1% | [7] 82.7% | [8] 44.2% | [9] 38.9% | [10] 84.1% | [11] 114% | [12] 38.6% | [13] 96.3% | [14] 17.7% | [15] 68.9% | [16] 10.6% | [17] 14.4%

C[C@]12C[C@@H](CO)[C@H](O)C[C@@H]1CC[C@@H]1[C@@H]2CC[C@]2(C)[C@@H](O)CC[C@@H]12
inactive: [1] 105% | [2] 84% | [3] 107% | [4] 108% | [5] 96.1% | [6] 95.1% | [7] 103% | [8] 106% | [9] 93.8% | [10] 105% | [11] 86% | [18] 106% | [12] 89.6% | [13] 103% | [19] 94.1% | [15] 95.1% | [16] 71%

CCNc1nc(Cl)nc(NCC)n1
inactive: [1] 112% | [2] 107% | [3] 93.6% | [4] 93% | [5] 104% | [6] 89.9% | [7] 98.2% | [8] 102% | [9] 97.9% | [10] 115% | [20] 86.5% | [18] 102% | [12] 77.1% | [13] 116% | [14] 102% | [19] 77.3% | [15] 95.8% | [16] 98.4% | [17] 96.8%

CN(C)C(=O)Oc1ccc(Br)cc1
inactive: [1] 105% | [2] 109% | [3] 89% | [4] 107% | [5] 98.3% | [6] 97.1% | [7] 98.8% | [8] 113% | [9] 96.4% | [10] 104% | [18] 106% | [12] 85.1% | [13] 99.8% | [14] 109% | [19] 95.5% | [15] 117% | [16] 102% | [17] 89.7%

Nc1ccc2c(c1)oc1ccccc12
inactive: [1] 112% | [2] 92.2% | [3] 81.1% | [4] 110% | [5] 94.4% | [6] 82.6% | [7] 104% | [8] 94.9% | [9] 109% | [10] 104% | [11] 102% | [18] 94.6% | [12] 69.3% | [13] 135% | [19] 82.5% | [16] 78.3% | [17] 55.6%

COc1cc(/C=C\c2cc(OC)c(OC)c(OC)c2)cc(NS(=O)(=O)c2cccc(Cl)c2)c1OC
active: [7] -29.4% | [16] 4.54% | [17] 9.72%
inactive: [1] 10.9% | [2] 15.3% | [3] 64.5% | [4] 41.2% | [5] 11.1% | [6] 35.1% | [8] 36.1% | [9] 20% | [10] 64% | [11] 23.5% | [18] 27.7% | [12] 32.1% | [13] 63.3% | [14] 16.4% | [19] 11.4%

N/C(=N/N=C/c1ccncc1)N[N+](=O)[O-]
inactive: [1] 97.3% | [2] 101% | [3] 96% | [4] 104% | [5] 97.4% | [6] 97.9% | [7] 103% | [8] 97.3% | [9] 95.5% | [10] 110% | [11] 104% | [18] 95.8% | [12] 93.8% | [13] 94.1% | [14] 101% | [15] 86.3% | [16] 109% | [17] 101%

CC12CC(=O)C3(SC#N)C(CCC4=CC(=O)CCC43C)C1CCC2=O (stereo unspecified)
inactive: [1] 34.5% | [2] 64.2% | [3] 93.6% | [4] 96% | [5] 101% | [6] 104% | [7] 101% | [8] 89.3% | [9] 80.8% | [10] 94.7% | [11] 125% | [18] 85% | [12] 39% | [13] 81.4% | [19] 93.5% | [15] 95.3% | [16] 43.2%

O=C(Nc1ccc(O)cc1)C(Cl)(Cl)Cl
inactive: [1] 98.7% | [2] 105% | [3] 98.5% | [4] 102% | [5] 95% | [6] 101% | [7] 100% | [8] 93.8% | [9] 106% | [10] 107% | [11] 99.4% | [18] 95.4% | [12] 93.4% | [13] 106% | [14] 104% | [19] 89.9% | [16] 98.5% | [17] 106%

COc1ccc(S(=O)(=O)Nc2c(/C=C\c3cc(OC)c(OC)c(OC)c3)ccc(OC)c2O)cc1OC
inactive: [1] 15.6% | [2] 10% | [3] 43.8% | [4] 39% | [5] 12.9% | [6] 28.2% | [8] 45.2% | [9] 21.6% | [10] 58.6% | [12] 49.3% | [13] 70.9% | [14] 29.6% | [19] 22.8% | [17] 12%
active: [7] -34.9% | [11] 9.91% | [16] 4.28%

C[CH2][Sn]([Cl])([Cl])[CH2]C.Oc1ccccc1C=NCCN=Cc1ccccc1O
inactive: [1] 104% | [2] 108% | [3] 121% | [4] 106% | [5] 93.5% | [6] 89.8% | [7] 99.5% | [8] 93.8% | [9] 72.2% | [11] 116% | [20] 96.9% | [18] 101% | [12] 72.8% | [13] 117% | [14] 97.5% | [19] 86.5% | [15] 103% | [16] 113% | [17] 92.5%

COC(=O)[C@@H](C)C[C@H](Cc1ccccc1)NC(=O)c1csc([C@@H](C[C@H](C(C)C)N(C)C(=O)[C@@H](NC(=O)[C@H]2CCCCN2C)c2ccc(F)cc2)OC(C)=O)n1
active: [2] 6.87% | [5] 4.87% | [7] -46.3% | [9] 7.62% | [15] -9.07% | [17] 8.77%
inactive: [1] 15.5% | [3] 30.7% | [4] 74.8% | [6] 15.8% | [8] 40% | [11] 30.2% | [20] 29.8% | [18] 15.4% | [12] 35.2% | [14] 19.4% | [19] 14%

CC(=O)O[C@H]1C(=O)[C@@]2(C)[C@H]([C@H](OC(=O)c3ccccc3)[C@]3(O)C[C@H](OC(=O)[C@H](OC(=O)OC[C@@H]4COC(C)(C)O4)[C@@H](NC(=O)c4ccccc4)c4ccccc4)C(C)=C1C3(C)C)[C@]1(OC(C)=O)CO[C@@H]1C[C@@H]2O
active: [1] 3.91% | [2] -2.35% | [3] -15.6% | [16] 4.01%
inactive: [4] 12.7% | [5] 17% | [6] 22.1% | [7] 22% | [8] 24.2% | [11] 24.3% | [20] 29.1% | [18] 27% | [12] 34.1% | [13] 26% | [14] 36.2% | [19] 27.4% | [15] 13.4% | [17] 17.8%

O=C(Nc1ccc(Cl)cc1)Nc1nccs1
active: [3] 1.2% | [15] 8.26% | [16] -18.6% | [17] 6.31%
inactive: [1] 33% | [2] 10.7% | [4] 64.9% | [5] 22.3% | [6] 13.3% | [7] 31.2% | [8] 50.3% | [9] 46.3% | [10] 50.5% | [18] 50.4% | [12] 40.3% | [14] 54.4% | [19] 22.6%

Cc1c(NS(=O)(=O)c2ccccc2)ccc([N+](=O)[O-])c1Cl
inactive: [1] 64.9% | [2] 76.4% | [3] 75.4% | [4] 61.7% | [5] 63.5% | [6] 56.2% | [7] 25.8% | [8] 31.2% | [10] 70.5% | [11] 65.1% | [20] 65.3% | [18] 58.6% | [12] 45.1% | [13] 77% | [14] 69.7% | [19] 47.8% | [15] 59.3% | [17] 64.3%

C[S+]1C=Cc2ccccc2C1c1ccc(Cl)cc1 (stereo unspecified)
inactive: [1] 96.8% | [2] 84.9% | [4] 110% | [5] 67% | [6] 73.5% | [7] 99.3% | [8] 95.8% | [9] 91.1% | [11] 92.7% | [20] 90.6% | [18] 96% | [12] 75.6% | [13] 101% | [14] 99.3% | [16] 91.3% | [17] 73.7%
active: [3] -70.7%

Cc1ccc(Nc2nc3c(s2)C2=CC[C@@H]4[C@H](CC[C@]5(C)C(=O)CC[C@@H]45)[C@@]2(C)CC3)cc1
active: [17] 7.68%
inactive: [1] 17% | [2] 15% | [3] 28.7% | [4] 55.4% | [5] 33.4% | [6] 33% | [7] 56.6% | [8] 68.3% | [9] 21.3% | [11] 46.3% | [20] 56.7% | [18] 60% | [12] 48.3% | [13] 53.5% | [14] 20.1% | [19] 34.3% | [15] 51.3% | [16] 34%
